# Compound activity (PubChem BioAssay)
# FEN1 inh: inhibitors of human flap endonuclease 1. P39748. Recombinant FEN1 flap cleavage, fluorescence, 15 min. Potency, µM (top dose mostly 114 µM), without a hit: at the highest dose activity change, negative = inhibition, most hits filed as inhibitors. 390,000 compounds, 0.35% hits. AID 588795; note: potency is the fitted concentration of half-maximal effect; % is set by controls: 0 for no effect and ±100 for the full control effect; nearly all actives have a fitted effect of over 65% in size
# Target sequence (P39748 whole entry, looked up): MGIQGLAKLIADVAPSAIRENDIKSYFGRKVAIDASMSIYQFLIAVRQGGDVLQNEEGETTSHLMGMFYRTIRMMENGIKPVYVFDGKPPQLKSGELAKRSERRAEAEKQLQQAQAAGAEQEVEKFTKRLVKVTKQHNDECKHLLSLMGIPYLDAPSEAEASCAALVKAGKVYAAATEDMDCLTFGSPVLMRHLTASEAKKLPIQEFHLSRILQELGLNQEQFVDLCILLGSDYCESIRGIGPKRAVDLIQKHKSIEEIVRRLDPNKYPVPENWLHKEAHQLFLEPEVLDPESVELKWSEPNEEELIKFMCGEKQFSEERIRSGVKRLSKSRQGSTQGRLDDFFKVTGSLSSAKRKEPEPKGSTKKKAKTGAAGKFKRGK
#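 In this screen, 50 nM flap DNA substrate was added to 10 nM FEN1 pretreated with compound for 15 min at room temperature; cleavage was followed with reads at 0 and 15 min, and Hill fitting gave concentration–response parameters.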
# WRN inhibitor: inhibitors of human WRN helicase; WRN helicase unwinding, fluorescent forked duplex, kinetic; Potency, µM (doses to about 114 µM), inactives show at the highest dose activity change, negative = inhibition, usual class: inhibitors; 360,000 compounds, 0.46% hits; note: potency is the fitted concentration of half-maximal effect; % is set by controls: 0 for no effect and ±100 for the full control effect; nearly all actives have a fitted effect of over 55% in size
#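 Kinetic red-fluorescence monitoring (525/598 nm) tracks WRN helicase activity after 100 nM fluorophore-quencher forked duplex and 2 mM ATP are added to 20 nM enzyme pretreated 15 min at room temperature with compound.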
# POLI inh: DNA polymerase iota (human) inhibition; Q9UNA4; Pol iota fluorescent replication assay, 10 min; Potency, µM (top dose mostly 115 µM), inactives show at the top dose activity, negative = inhibition, actives largely listed as inhibitors; 390,000 compounds, 1% hits; note: potency is the fitted concentration of half-maximal effect
#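 Pol iota at 10 nM preincubated 15 min with compounds at room temperature; reaction started with fluorescent substrate, 50 nM final. Fluorescence read kinetically at 0 and 10 min; buffer-only wells as negative control.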
# Pol eta inh-1: inhibitors of human DNA polymerase eta | Potency, µM (highest dose often 114 µM), without a hit: at the highest dose activity change, negative = inhibition, usual class: inhibitors | recombinant Pol eta, fluorescent DNA replication assay | 390,000 compounds, 1.2% hits | Q9Y253; note: potency is the fitted concentration of half-maximal effect; % is set by controls: 0 for no effect and ±100 for the full control effect
#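 Pol eta at 10 nM preincubated with compounds 15 min at room temperature; reaction started with fluorescent substrate (50 nM final) and read kinetically at 0 and 10 min.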
# POLB inh: blocks human DNA polymerase beta activity; Pol beta primer extension/strand displacement, fluorescence kinetic; Potency, µM (highest dose often 114 µM), for inactives: top-dose activity change, negative = inhibition, hits mostly inhibitors; 340,000 compounds, 1.3% hits; note: potency is the fitted concentration of half-maximal effect; % is set by controls: 0 for no effect and ±100 for the full control effect
#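 Enzyme-only controls used 10 nM Pol beta; buffer lacking enzyme served as negative control. Compound preincubated 15 min, then 50 nM substrate added; 0 and 10 min reads at room temperature.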
# Pol kappa inh: blocks human DNA polymerase kappa activity | purified Pol kappa, fluorescent DNA synthesis assay, 10 min | 400,000 compounds, 0.53% hits | Q9UBT6 | Potency, µM (doses to about 107 µM), inactives show top-dose activity, negative = inhibition, most hits filed as inhibitors; note: potency is the fitted concentration of half-maximal effect; % is set by controls: 0 for no effect and ±100 for the full control effect
#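 10 nM Pol kappa was preincubated with compounds for 15 min at room temperature. Reaction started with 50 nM (final) substrate. Fluorescence read kinetically at 0 and 10 min.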
# GALK confirm: galactokinase (human) inhibition, confirmation; shares compounds with Pol eta inh-1; purified GALK, Kinase-Glo ATP depletion luminescence; Potency, µM (doses to about 115 µM), without a hit: top-dose activity, negative = inhibition, hits mostly inhibitors; 150 compounds, 70% hits; AID 2015
# Target sequence (P51570 whole entry, looked up): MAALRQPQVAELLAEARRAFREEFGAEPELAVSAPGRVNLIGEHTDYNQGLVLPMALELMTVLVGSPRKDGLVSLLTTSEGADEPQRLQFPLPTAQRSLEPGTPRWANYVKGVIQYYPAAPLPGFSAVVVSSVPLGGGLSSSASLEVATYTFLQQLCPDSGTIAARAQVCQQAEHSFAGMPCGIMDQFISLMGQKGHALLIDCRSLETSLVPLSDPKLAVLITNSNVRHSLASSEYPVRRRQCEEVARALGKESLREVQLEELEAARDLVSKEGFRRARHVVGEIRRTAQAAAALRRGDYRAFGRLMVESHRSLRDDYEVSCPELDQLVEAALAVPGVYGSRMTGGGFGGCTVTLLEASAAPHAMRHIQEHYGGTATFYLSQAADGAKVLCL
# Redox cycling: generates H2O2 by redox cycling, flagging GALK artifacts. shares compounds with Pol eta inh-1. Phenol red-HRP H2O2 redox cycling, absorbance 600 nm. Potency, µM (top dose mostly 115 µM), for the others: at the top dose activity change, negative = H2O2 signal, most hits filed as inhibitors. 150 compounds, 40% hits. AID 2035
# HEK293 viability: HEK-293 cytotoxicity, GALK inhibitor secondary | AID 2547 | HEK-293 viability, ATP luminescence (CellTiter-Glo), 24/48 h | Potency, µM (doses to about 46.1 µM), for the others: at the top dose activity change, negative = cytotoxicity, actives largely listed as inhibitors | shares compounds with Pol eta inh-1 | 170 compounds, 10% hits; note: potency is the fitted concentration of half-maximal effect; % is set by controls: 0 for no effect and ±100 for the full control effect
# Pol eta inh-2: confirmation of human DNA polymerase eta inhibitors; shares compounds with Pol eta inh-1; Pol eta primer extension, TAMRA/BHQ fluorescence, 10 min; Potency, µM, usual class: inhibitors; 2,600 compounds, 64% hits; AID 720502; note: potency is the fitted concentration of half-maximal effect
# An asterisk follows results filed as active; ? = inconclusive; . = no result shown; [ ] = remark or other dose. Only some compounds are listed: those with a hit (about 2.4% of all), similar ones and a draw of the others. Calls come from the whole dose curve; as a rule, active = well fitted curve in the direction sought with a large enough effect; inconclusive = small, poorly fitted or top-dose-only effect, or another doubt; inactive = no such curve, though single readings can be large; an effect the other way counts as inactive or inconclusive.
SMILES,FEN1 inh,WRN inhibitor,POLI inh,Pol eta inh-1,POLB inh,Pol kappa inh,Pol eta inh-2,others
CCc1cc(C(=O)Nc2ccc(S(=O)(=O)NC3=NCCCCC3)cc2)sc1C,-19%,?,22µM*,56µM*,.,50µM*,?,
Nc1cc(=O)[nH]c2c1CCC2,-2%,.,51%,.,.,-13%,.,
COc1cc(C2C(C#N)=C(N)OC3=C2C(=O)CC(C)(C)C3)cc2c1OCO2 (stereo unspecified),-9%,?,25µM*,?,.,?,?,
CS(=O)(=O)N1CC(C(=O)O)Oc2ccc(CC(=O)O)cc21 (stereo unspecified),-1%,4%,?,18µM*,?,-34%,30*,
COc1ccc(/C=C/c2nccc3ccccc23)cc1OC,-19%,.,17%,.,.,0%,.,
O=C(NCCN1CCOCC1)c1ccc2c(c1)N(Cc1ccccc1F)C(=O)CS2,-1%,-13%,26%,-16%,3%,-7%,.,
C=Cc1ccc(Cn2c(C)c(CNCCc3ccc(OCC)cc3)c(C(=O)O)c2C)cc1,-8%,.,6%,-3%,1%,-10%,.,
CCCCCCCCCCC(C)=O,.,.,.,.,.,10%[60.1 µM],.,
CCCc1cc(=O)[nH]c(SCC(=O)Nc2sc3c(c2C#N)CCC(C)C3)n1 (stereo unspecified),-9%,-32%,50µM*,25µM*,18µM*,79µM*,?,
N=C1/C(=C/c2ccc(OCc3ccccc3F)cc2)C(=O)N=C2SC(CC(=O)N3CCOCC3)=NN12,7%,-7%,25µM*,-11%,?,?,?,
O=S(=O)(c1ccc(Cl)cc1)N1CCN(c2nc(Nc3cc(Cl)ccc3O)nc3ccccc23)CC1,-15%[80.7 µM],.,-11%[58.9 µM],.,.,-18%,.,
CCCn1c(C)nc2c(c1=O)c1nc3ccccc3nc1n2CCC1=CCCCC1,-8%,-10%,8%,-16%,1%,-2%,.,
O=C(Nc1ccc(Cl)cc1Cl)[C@@H]1CC=C[C@@H]2CCN(Cc3ccccc3)C(=O)[C@@H]21,0%,.,5%,.,.,-6%,.,
CC(=O)Oc1cccc(/C=c2\sc3nc(-c4ccco4)nn3c2=O)c1,-6%,?,?,13µM*,22µM*,?,48*,
Cc1ccccc1NC1=C/C(=N\S(=O)(=O)c2ccc(C(=O)O)cc2)c2ccccc2C1=O,50µM*,-34%[57.1 µM],0.89µM*,5µM*,35µM*,-11%,.,GALK confirm=8.4µM*;Redox cycling=5.3µM*;HEK293 viability=25µM*
O=C(/C=C/c1ccc([N+](=O)[O-])cc1)Nc1cccc(C(=O)Nc2ccccc2C(=O)O)c1,?,32µM*,?,28µM*,?,-15%,24*,
CCOc1cc(C2Nc3ccccc3C(=O)N2Cc2ccco2)ccc1OCc1ccccc1Cl (stereo unspecified),3%,.,15%,.,.,-9%,.,
O=C(O)c1cc(N/N=C/c2ccc(N3CCOCC3)cc2)ccc1Cl,11%,?,?,50µM*,?,?,85*,
CCC(=O)NC(c1ccco1)c1cc(Cl)c2cccnc2c1O (stereo unspecified),?,-6%,48%,-4%,?,-25%,.,
Cc1ccc(NC2=CC(=O)C(=O)c3ccccc32)c(C)c1,7%,1%,44%,-31%,.,1%,.,
COc1ccc(N/N=C(/C#N)S(=O)(=O)c2nsc(C)c2C#N)cc1,-7%,-7%,6%,0%,-2%,-12%,.,GALK confirm=?;Redox cycling=8%;HEK293 viability=11%
COc1ccc2cc(C(N)=O)c(=Nc3ccc(C)cc3)oc2c1,-1%,1%,45%,-3%,18%,-11%,.,GALK confirm=-15%;Redox cycling=-4%;HEK293 viability=?
CCCCCCCCOc1c(OC)cc(/C=C/C(=O)N2CCN(c3ccc(C)c(C)c3)CC2)cc1OC,.,.,.,.,.,-18%[12 µM],.,
O=C(NC1CCCc2ccccc21)c1cnn2c1NC(=C1CC1)C=C2C(F)F (stereo unspecified),-5%,.,-4%,.,.,-16%,.,
CCOc1ccc2nc(N3C(=O)/C(=C/c4ccccc4)NC3=S)sc2c1,?,-16%,-16%,?,0%[57.1 µM],-2%,.,
SMILES,FEN1 inh,WRN inhibitor,POLI inh,Pol eta inh-1,POLB inh,Pol kappa inh,Pol eta inh-2,others
N#Cc1ccsc1NC(=O)COC(=O)CCS(=O)(=O)c1ccccc1,-2%,-13%[11.6 µM],?,32µM*,.,?,?,
COc1cc(/C=C2\SC(=O)NC2=O)ccc1Oc1ccc([N+](=O)[O-])cc1[N+](=O)[O-],?,-35%,?,50µM*,89µM*,?,?,
COc1ccc(Nc2nc(-c3cc4cccc(OC)c4oc3=O)cs2)cc1,-2%,-22%,3%,-6%,-12%,-4%,.,
Cc1ccc(S(=O)(=O)c2nc(-c3ccco3)oc2SCC(C)C)cc1,-23%,.,-22%,-8%,-9%,1%,.,
C#CCn1c(=O)c2c(nc(/C=C/c3cccc(OC)c3)n2C)n(CCCOP(=O)(O)O)c1=O,.,.,.,.,.,-13%[60.1 µM],.,
O=C(C[n+]1ccccc1Br)c1ccc(I)cc1,-12%,.,15%,.,.,-4%,.,
Cc1ccc(C)c(Nc2nc3c(S(=O)(=O)c4ccc(C(C)C)cc4)nnn3c3ccsc23)c1,-2%,.,-24%,-19%,1%,-14%,.,
Cc1ccc(C=Nc2ccccc2C(N)=O)o1,40%,-16%,-2%,-18%,40%,4%,.,
CCOc1cccc(C(=O)N(Cc2ccc(C)o2)C2CCS(=O)(=O)C2)c1 (stereo unspecified),21%,.,-20%,.,24%,-17%,.,
COc1ccc2c(c1)NC(c1ccc(OCC(C)C)cc1)=NC(c1ccncc1)=N2,-5%,.,29%,-8%,6%,-15%,.,
O=C(COc1ccccc1/C=C\c1[nH]c(=O)[nH]c(=O)c1[N+](=O)[O-])Nc1ccccc1,-14%,-6%[11.6 µM],20µM*,22µM*,9%,-18%,76*,GALK confirm=38µM*;Redox cycling=-11%;HEK293 viability=-5%
O=C1/C(=C\c2ccco2)SC(=S)N1C1CCS(=O)(=O)C1 (stereo unspecified),-27%,-28%,20µM*,?,40µM*,?,?,
CC(=O)c1ccc(NC(=S)Nc2cccc3cnccc23)cc1,0%,-3%,42%,10%,?,-14%,.,GALK confirm=?;Redox cycling=11µM*;HEK293 viability=2%
O=C(NCc1ccco1)c1nc2nc(-c3cccs3)cc(C(F)(F)F)n2n1,-11%,?,?,18µM*,?,?,76*,
Cc1ccc(-c2cc(C(=O)OCC(=O)c3ccccc3)c3cccc(Cl)c3n2)cc1,12%,.,9%,-4%,3%,5%,.,
